Experimental data taken from PubChem BioAssay.
Calls of active or inactive are those of the source.

Columns and labels:
[1] = small molecules captured by biotinylated probe aFSTL3 – biochemical, small-molecule microarray, fluorescence 635/667, stem cell growth factor project, primary screen (AID 1064); details: higher = more signal;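 note: measures binding of the biotinylated anti-FSTL3 antibody to printed compounds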
[2] = binders from COS7 lysate, DM2A8 probe, primary screen, torsin A project, cell lysate, small-molecule microarray, fluorescence 635/667 (AID 1065); details: higher = more signal, COS7 lysate expressing mutant human TOR1A
[3] = small molecules captured by biotinylated probe aFGF2 – biochemical, small-molecule microarray, fluorescence 635/667, stem cell growth factor project, primary screen (AID 1067); details: higher = more signal;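 note: measures binding of biotinylated aFGF2 protein to printed compounds on slides; z-score merges feature fluorescence and signal-to-noise across triplicate slides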
[4] = small molecules captured by biotinylated probe aFGF10 – biochemical, small-molecule microarray, fluorescence 635/667, stem cell growth factor project, primary screen (AID 1071); details: higher = more signal;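 note: score merges 667 nm spot intensity and signal to noise from triplicate slides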
[5] = biological target: Neurogenic locus notch homolog protein 2 (Homo sapiens) (UniProt Q04721); assay: small molecules binding Notch2 protein – biochemical, small-molecule microarray, 635 nm fluorescence, stem cell growth factors, primary screen (AID 1073); details: higher = more signal
Neurogenic locus notch homolog protein 2 (Homo sapiens), sequence (Q04721 whole entry, looked up, canonical isoform): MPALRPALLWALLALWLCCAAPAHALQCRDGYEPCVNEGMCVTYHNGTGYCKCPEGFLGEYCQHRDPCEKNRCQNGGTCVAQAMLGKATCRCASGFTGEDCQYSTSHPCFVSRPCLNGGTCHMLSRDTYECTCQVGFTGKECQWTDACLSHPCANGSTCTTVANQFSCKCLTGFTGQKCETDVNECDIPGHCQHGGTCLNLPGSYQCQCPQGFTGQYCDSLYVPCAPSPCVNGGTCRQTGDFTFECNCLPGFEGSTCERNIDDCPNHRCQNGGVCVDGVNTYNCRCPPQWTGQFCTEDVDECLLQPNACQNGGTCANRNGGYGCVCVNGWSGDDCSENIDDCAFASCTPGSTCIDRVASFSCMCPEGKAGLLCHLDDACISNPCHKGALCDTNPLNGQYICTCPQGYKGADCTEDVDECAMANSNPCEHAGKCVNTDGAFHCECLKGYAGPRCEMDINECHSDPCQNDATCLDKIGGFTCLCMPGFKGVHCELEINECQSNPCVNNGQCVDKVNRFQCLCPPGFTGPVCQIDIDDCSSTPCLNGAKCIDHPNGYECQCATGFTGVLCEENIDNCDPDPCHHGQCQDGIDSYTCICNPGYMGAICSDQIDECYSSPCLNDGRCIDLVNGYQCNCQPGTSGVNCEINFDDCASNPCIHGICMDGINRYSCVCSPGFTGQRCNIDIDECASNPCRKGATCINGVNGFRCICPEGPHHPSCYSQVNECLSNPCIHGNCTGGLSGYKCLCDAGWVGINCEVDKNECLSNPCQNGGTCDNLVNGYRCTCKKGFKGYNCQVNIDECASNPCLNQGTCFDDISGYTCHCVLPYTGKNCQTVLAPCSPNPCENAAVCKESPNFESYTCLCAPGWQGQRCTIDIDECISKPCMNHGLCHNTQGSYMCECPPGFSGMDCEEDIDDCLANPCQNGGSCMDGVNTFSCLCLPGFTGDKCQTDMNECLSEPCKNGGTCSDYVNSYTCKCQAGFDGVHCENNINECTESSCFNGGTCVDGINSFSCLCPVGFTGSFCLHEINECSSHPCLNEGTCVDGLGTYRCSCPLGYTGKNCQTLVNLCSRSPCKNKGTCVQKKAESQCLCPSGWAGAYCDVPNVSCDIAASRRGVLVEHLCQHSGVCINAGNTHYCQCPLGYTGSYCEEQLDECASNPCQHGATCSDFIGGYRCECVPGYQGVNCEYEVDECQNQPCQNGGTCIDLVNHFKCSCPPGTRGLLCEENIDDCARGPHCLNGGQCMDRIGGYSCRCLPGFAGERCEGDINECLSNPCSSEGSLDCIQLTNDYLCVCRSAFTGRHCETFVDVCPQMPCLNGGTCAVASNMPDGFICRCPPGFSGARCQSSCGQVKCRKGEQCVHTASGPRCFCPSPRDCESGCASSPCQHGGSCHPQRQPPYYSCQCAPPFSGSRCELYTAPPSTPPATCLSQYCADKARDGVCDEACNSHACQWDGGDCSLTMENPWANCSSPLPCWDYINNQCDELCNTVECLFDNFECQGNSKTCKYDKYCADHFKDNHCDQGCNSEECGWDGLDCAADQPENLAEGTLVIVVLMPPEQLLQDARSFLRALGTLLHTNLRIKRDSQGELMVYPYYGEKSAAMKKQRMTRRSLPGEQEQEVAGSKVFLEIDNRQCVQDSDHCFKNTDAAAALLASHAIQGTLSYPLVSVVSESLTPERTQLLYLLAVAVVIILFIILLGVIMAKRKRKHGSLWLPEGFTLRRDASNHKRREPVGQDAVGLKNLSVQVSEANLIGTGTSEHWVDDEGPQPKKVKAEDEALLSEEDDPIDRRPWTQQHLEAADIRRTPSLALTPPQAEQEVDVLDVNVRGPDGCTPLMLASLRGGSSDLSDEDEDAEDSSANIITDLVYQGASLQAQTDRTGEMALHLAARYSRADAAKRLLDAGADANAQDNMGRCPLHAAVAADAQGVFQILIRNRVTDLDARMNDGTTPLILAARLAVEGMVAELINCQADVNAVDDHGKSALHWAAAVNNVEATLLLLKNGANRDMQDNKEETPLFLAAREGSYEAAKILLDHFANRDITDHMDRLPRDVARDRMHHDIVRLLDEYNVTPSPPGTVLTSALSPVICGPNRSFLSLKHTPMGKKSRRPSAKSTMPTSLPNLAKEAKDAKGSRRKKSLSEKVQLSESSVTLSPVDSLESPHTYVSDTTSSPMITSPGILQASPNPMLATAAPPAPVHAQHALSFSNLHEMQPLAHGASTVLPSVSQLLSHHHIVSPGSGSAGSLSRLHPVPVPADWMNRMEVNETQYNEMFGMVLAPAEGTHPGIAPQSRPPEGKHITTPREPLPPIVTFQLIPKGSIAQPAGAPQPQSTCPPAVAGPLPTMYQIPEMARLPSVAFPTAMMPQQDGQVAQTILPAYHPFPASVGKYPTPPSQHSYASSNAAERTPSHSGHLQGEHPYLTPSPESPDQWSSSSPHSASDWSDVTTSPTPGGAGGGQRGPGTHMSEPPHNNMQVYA

[6] = biological target: Pro-neuregulin-1, membrane-bound isoform (Homo sapiens) (UniProt Q02297); assay: small molecules binding neuregulin-1 protein – biochemical, small-molecule microarray, fluorescence 635/667, psychiatric disease protein project, primary screen (AID 1075); details: NRG1 binding, 635 nm fluorescence, higher = more signal;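 note: score combines 667 nm spot fluorescence with signal to noise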
Pro-neuregulin-1, membrane-bound isoform (Homo sapiens), sequence (Q02297 whole entry, looked up, the tested form may be a part, canonical isoform): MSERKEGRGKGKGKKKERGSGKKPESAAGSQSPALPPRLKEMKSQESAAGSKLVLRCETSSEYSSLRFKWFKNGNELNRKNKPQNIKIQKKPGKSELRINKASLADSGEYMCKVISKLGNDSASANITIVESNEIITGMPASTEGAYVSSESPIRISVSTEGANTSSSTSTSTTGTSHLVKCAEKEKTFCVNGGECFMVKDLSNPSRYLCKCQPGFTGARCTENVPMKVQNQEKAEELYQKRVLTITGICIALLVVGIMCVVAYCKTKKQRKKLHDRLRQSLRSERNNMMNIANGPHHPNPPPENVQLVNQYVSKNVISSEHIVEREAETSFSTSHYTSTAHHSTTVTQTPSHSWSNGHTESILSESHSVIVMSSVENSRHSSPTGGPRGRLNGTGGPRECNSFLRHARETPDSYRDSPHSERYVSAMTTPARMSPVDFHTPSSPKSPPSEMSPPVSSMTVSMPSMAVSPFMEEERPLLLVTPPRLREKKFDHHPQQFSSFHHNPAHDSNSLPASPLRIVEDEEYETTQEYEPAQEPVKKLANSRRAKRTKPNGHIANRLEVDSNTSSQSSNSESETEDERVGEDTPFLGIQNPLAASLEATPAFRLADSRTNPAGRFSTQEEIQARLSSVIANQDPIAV

[7] = test system: Neuregulin-1 EGF-like domain; assay: small molecules binding NRG1 EGF domain – biochemical, small-molecule microarray, 635 nm fluorescence, primary screen (AID 1081); details: higher = more signal;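 note: binding of the protein to compounds printed on small-molecule microarray slides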
[8] = FRG1 expression reporter modulators in myotubes – cell-based, C2C12 myotubes, firefly/Renilla luciferase, luminescence, FRG1 inhibition for FSHD, primary screen (AID 1084); details: FRG1 promoter luciferase, higher = more signal, called active from +8 up or from −8 down
[9] = small molecules captured by biotinylated probe aFST – biochemical, small-molecule microarray, fluorescence 635/667, stem cell growth factor project, primary screen (AID 1086); details: higher = more signal;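 note: score merges 667 nm fluorescence with signal-to-noise of each printed compound spot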
[10] = binders of probe aHhip on microarray, primary screen, stem cell growth factor project, biochemical, small-molecule microarray, fluorescence 635/667 (AID 1087); details: higher = more signal;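 note: score merges spot fluorescence at 667nm with spot signal to noise ratio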
[11] = test system: PRMT1 (protein arginine N-methyltransferase 1); assay: small molecules binding arginine methyltransferase PRMT1 – biochemical, small-molecule microarray, 635 nm fluorescence, primary screen (AID 1088); details: higher = more signal;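 note: binding of Prmt1 protein to compounds spotted on small-molecule microarray slides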
[12] = growth effects on S. cerevisiae YJM789 – YJM789 clinical isolate, OD600, 24 h, basal, primary screen (AID 1089); details: higher = more signal, called active from +8 up or from −8 down;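 note: growth of clinical yeast isolate S. cerevisiae YJM 789 seeded 1000 cells per well; test concentration not given here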
[13] = S. pombe growth modifiers, basal conditions – strain 972, OD600, 24 h, no modulator, primary screen (AID 1090);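 note: basal condition with compound alone and no growth modifier present; test concentration not given here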; details: S. pombe 972 growth, higher = more signal, called active from +8 up or from −8 down
[14] = budding yeast growth modifiers under rapamycin – strain BY4716, OD600, 96 h, primary screen (AID 1091); note: test concentration not given here; details: S. cerevisiae BY4716 + rapamycin, higher = more signal, called active from +8 up or from −8 down
[15] = biological target: Torsin-1A-interacting protein 2 (Homo sapiens) (UniProt Q8NFQ8); assay: small molecules binding lysate-expressed LULL1 – cell lysate, human LULL1 lysate, 635/667 nm fluorescence, primary screen (AID 1092); details: small-molecule microarray, hLULL1 lysate binding, 635 nm fluorescence; higher = more signal;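 note: probe is lysate of COS7 cells overexpressing human LULL1; score merges per-feature 667 nm fluorescence with signal-to-noise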
Torsin-1A-interacting protein 2 (Homo sapiens), sequence (Q8NFQ8 whole entry, looked up): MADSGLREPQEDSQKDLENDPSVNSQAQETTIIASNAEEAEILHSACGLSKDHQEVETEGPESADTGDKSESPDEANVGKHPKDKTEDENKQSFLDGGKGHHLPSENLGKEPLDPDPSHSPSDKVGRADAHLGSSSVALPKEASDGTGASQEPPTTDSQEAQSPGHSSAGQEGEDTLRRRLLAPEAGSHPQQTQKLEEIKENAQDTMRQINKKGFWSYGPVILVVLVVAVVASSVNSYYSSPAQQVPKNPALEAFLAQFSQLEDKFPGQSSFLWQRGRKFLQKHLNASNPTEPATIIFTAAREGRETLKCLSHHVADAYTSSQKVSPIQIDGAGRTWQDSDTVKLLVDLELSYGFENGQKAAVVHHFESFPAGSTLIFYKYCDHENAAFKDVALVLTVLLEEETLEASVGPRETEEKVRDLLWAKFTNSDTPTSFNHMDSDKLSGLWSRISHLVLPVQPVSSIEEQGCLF

[16] = optical density change of DRC41 E. coli – strain DRC41, OD650, 24 h, E. coli filamentation project, primary screen (AID 1093);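 note: MC1000 strain lacking acrAB efflux and sulA so SOS filamentation is blocked; test concentration not given here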; details: E. coli DRC41 growth, higher = more signal, called active from +8 up or from −8 down
[17] = probe aLefty2 binding to arrayed compounds – biochemical, biotinylated probe, 635/667 nm fluorescence, primary screen (AID 1094); details: small-molecule microarray, higher = more signal;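 note: score merges spot fluorescence near 667 nm with spot signal-to-noise ratio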
[18] = test system: Noggin (protein binding on small-molecule microarray); assay: small molecules binding Noggin protein – biochemical, 635/667 nm fluorescence, primary screen (AID 1095); details: 635 nm fluorescence, higher = more signal;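 note: score merges 667 nm feature fluorescence with signal to noise over triplicate slides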
[19] = biological target: Neurogenic locus notch homolog protein 3 (Homo sapiens) (UniProt Q9UM47); assay: small molecules binding NOTCH3 protein – biochemical, 635/667 nm fluorescence, primary screen (AID 1096); details: small-molecule microarray, 635 nm fluorescence, higher = more signal
[20] = probe aEGFR binding to arrayed compounds – biochemical, biotinylated probe, 635/667 nm fluorescence, primary screen (AID 1097); details: small-molecule microarray, higher = more signal;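 note: probe is a biotinylated anti-EGFR antibody binding compounds printed on slides; score combines fluorescence near 667 nm and signal to noise of each spot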

SMILES	composite z-score [1]	composite z-score [2]	composite z-score [3]	composite z-score [4]	composite z-score [5]	composite z-score [6]	composite z-score [7]	z-score [8]	composite z-score [9]	composite z-score [10]	composite z-score [11]	z-score [12]	z-score [13]	z-score [14]	composite z-score [15]	z-score [16]	composite z-score [17]	composite z-score [18]	composite z-score [19]	composite z-score [20]
C=CCC1=C[C@H]2[C@H]([C@@H]3C=C[C@]2(CC=C)C(=O)[C@]32CO2)[C@@]2(CO2)C1=O	0.076	1.28	-0.034	0.612	0.333	-0.35	0.319	-1.52 (inactive)	0.501	0.0542	0.388	0.683 (inactive)	-21.2 (active)	-4.1 (inactive)	0.756	2.54 (inactive)	0.233	1.65	0.183	0.148
[N-]=[N+]=NCc1ccccc1C[C@@]1(C(=O)N2CCOCC2)N=C(c2ccc(OCCCO)cc2)O[C@@H]1c1ccccc1N=[N+]=[N-]	0.308	0.968	0.345	0.819	1.59	1.13	1.26	-2.14 (inactive)	0.889	-0.146	1.56	-0.788 (inactive)	-0.39 (inactive)	6.02 (inactive)	3.16	0.282 (inactive)	0.557	0.41	1.08	0.318
O=C(CS)NCCCCCNC(=O)[C@H]1C[C@H]2C(=O)N3CCC[C@H]3C(=O)N2[C@H]1c1ccc(O)cc1	0.305	0.0424	-0.0363	-0.267	-0.231	0.873	1.25	0.393 (inactive)	-0.339	0.0274	-0.183	-0.0414 (inactive)	-1.25 (inactive)	0.0236 (inactive)	0.0874	1.62 (inactive)	-0.0961	0.0529	-1.17	-0.184
O=C(NCc1ccccc1)[C@@]1(CCS(=O)(=O)c2ccccc2)COC(c2ccc(OCCCO)cc2)=N1	0.971	0.985	0.0025	0.382	1.17	2.16	1.18	-4.58 (inactive)	0.662	-0.15	1.53	-0.53 (inactive)	-0.111 (inactive)	31.5 (active)	3.6	2.12 (inactive)	0.167	0.16	1.13	0.0033
CCC#CCN(Cc1ccccc1Br)[C@H](/C=C/c1ccccc1)[C@@H](O)Cc1ccccc1	1.78	-0.387	-0.176	-0.61	-1.52	-0.0939	-0.11	-0.227 (inactive)	-0.465	-0.271	-0.394	0.629 (inactive)	0.266 (inactive)	1.12 (inactive)	1.22	0.567 (inactive)	0.136	-1.78	-1.11	-0.458
O=C1C[C@@](C(=O)NC2CC2)(c2ccc([N+](=O)[O-])cc2)[C@@H](c2ccc(CO)cc2I)N1CC12CC3CC(CC(C3)C1)C2	-0.514	-0.407	0.01	0.487	1.05	0.346	1.24	-2.34 (inactive)	0.303	-0.184	1.48	1.82 (inactive)	1.19 (inactive)	5.3 (inactive)	2.96	-1.05 (inactive)	-0.145	1.32	1.07	-0.198
COC(=O)C[C@H]1O[C@]2(C(=O)N(C)c3ccccc32)[C@@H](C)[C@@H]1[Si](C)(C)c1ccc(OC)cc1	-0.352	0.0371	-0.005	0.791	0.146	0.367	1.06	-2.07 (inactive)	0.673	-0.0645	0.53	-3.04 (inactive)	-16.7 (active)	-1.54 (inactive)	0.49	1.67 (inactive)	-0.0667	1.07	0.622	0.0104
CCCC[C@H]1OB(O)C[C@H]2C1=C(COC)C[C@H]1C(=O)N(Cc3ccccc3)C(=O)[C@H]12	-0.193	0.323	0.0644	0.3	0.908	0.173	-0.334	-0.788 (inactive)	0.633	0.124	-0.0448	-0.776 (inactive)	-1.69 (inactive)	-1.69 (inactive)	0.58	2.71 (inactive)	-0.113	0.321	0.75	-0.0958
CC(C)(C)OC(=O)CC[C@]1(C(=O)N2CCCCC2)N=C(c2ccc(OCCCO)cc2)O[C@H]1c1ccccc1	-0.187	1.67	0.136	1.07	1.55	1.53	1.27	-4.25 (inactive)	0.772	-0.299	1.54	-4.57 (inactive)	-3.11 (inactive)	-1.07 (inactive)	3.48	0.726 (inactive)	0.0224	1.04	1.15	-0.084
